Screens (PubChem BioAssay)
The list is not random: actives were taken first. Their share in the collection is about 2.9%.
SKN-1 inh: inhibitors of C. elegans SKN-1; C. elegans VP596 Pgst-4::GFP/RFP ratio, acrylamide-induced, 24 h; inhibition, % at 21.8 µM; actives 0.49% (n = 360,000); AID 624304;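 active means interference check ratio from 0.5 to 1.5 plus GFP to RFP signal ratio inhibition reaching or exceeding a fixed threshold, cut at about 30% in these data, passing the limit was not always enough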
EP2 mod: modulates human prostaglandin E2 receptor EP2 signaling | EP2-expressing cells, cAMP HTRF FRET, PGE2 co-stimulation | induction, % at 25 µM | actives 0.83% (n = 260,000) | AID 940;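 active means compounds whose cAMP rise, as percent of the full-agonist control response, exceeds 60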;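 further: rat C6 glioma line stably carrying human EP2 under a CMV promoter; the protocol text gives 20 µM as final concentration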
RAM inhibit: blocks the yeast RAM network | actives 1.8% (n = 190,000) | S. cerevisiae dse1pr::URA3 reporter, 5-FOA growth OD615, 2 d; analog-sensitive cbk1-as2 kinase mutant strain | inhibition, % at 50 µM;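 active means inhibition above a set limit, 3 SD over mean compound inhibition, cut at about 8.4% in these data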;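 further: inhibition rescues growth on 5-FOA so higher OD means more RAM inhibition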
Rev-erbA mod: modulators of human Rev-erb alpha DNA binding | activity, % at 10 µM | P20393 | AID 1259318 | actives 0.79% (n = 370,000) | Rev-erbα–FITC-DNA binding, fluorescence polarization, 90 min;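 active means activity above about 14%, limit read from the data; passing the limit was not always enough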
Target sequence (P20393 whole entry, looked up): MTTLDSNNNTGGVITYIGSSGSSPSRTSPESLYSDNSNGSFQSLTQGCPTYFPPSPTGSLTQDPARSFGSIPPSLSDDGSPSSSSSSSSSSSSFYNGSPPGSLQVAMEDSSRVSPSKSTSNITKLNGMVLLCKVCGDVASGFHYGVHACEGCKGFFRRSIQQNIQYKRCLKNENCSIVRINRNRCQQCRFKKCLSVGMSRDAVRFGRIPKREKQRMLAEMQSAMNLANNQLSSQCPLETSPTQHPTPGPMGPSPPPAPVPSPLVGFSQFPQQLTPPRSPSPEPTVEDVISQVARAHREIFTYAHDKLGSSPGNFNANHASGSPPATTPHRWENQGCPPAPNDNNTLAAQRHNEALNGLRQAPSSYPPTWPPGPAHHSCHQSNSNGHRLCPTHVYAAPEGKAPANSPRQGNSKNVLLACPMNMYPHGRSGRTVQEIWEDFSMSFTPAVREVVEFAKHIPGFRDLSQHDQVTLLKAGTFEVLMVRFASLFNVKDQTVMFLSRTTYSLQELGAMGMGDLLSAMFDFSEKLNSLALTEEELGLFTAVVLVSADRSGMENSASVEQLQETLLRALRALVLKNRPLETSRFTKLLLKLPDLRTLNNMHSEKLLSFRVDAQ
PG9 binder: small molecules binding HIV-1 gp120 antibody PG9; TR-FRET gp120-PG9 antibody binding; inhibition, % at 6.7 µM; actives 0.43% (n = 360,000); in the data active means inhibition above about 8.5%
EP2 antag: inhibitors of human EP2 prostaglandin E2 receptor; AID 1422; C6 glioma cells expressing human EP2, cAMP TR-FRET; cells stimulated with saturating PGE2; actives 0.52% (n = 260,000); P43116; inhibition, % at 25 µM;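 active means percent inhibition above 40 after rounding to a whole number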;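 further: rat C6 glioma host cells with rolipram phosphodiesterase inhibitor present; the protocol text gives 20 µM as final concentration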
Numbers stand for hits; – = inactive; · = no result shown; ! = a repeat was not active.

SMILES	SKN-1 inh	EP2 mod	RAM inhibit	Rev-erbA mod	PG9 binder	EP2 antag
CCCC(=O)NC(=S)Nc1cccc(Cl)c1N1CCCCC1	–	–	8.7	–	–	–
c1ccc(-c2cnc(-c3ccccc3)nn2)cc1	52	·	·	–	–	–
CCOC(=O)CN(C(=O)CNC(=O)c1cccs1)C(C(=O)NC1CCCCC1)c1cccs1 (configuration not stated)	46	–	–	–	–	–
Fc1cccc(CSc2ccc(-c3ccco3)nn2)c1	49.4	–	–	–	–	–
Cc1cccc(/C=N\Nc2cn[nH]c(=O)c2Cl)c1	–	–	9.8	–	–	–
CC(C)NC[C@H](O)c1ccc(O)c(O)c1	–	76!	·	–	–	–
Cc1ccc(/C=C/C(=O)c2ccc(Br)cc2)o1	·	–	·	·	·	95
C#CCN1C(=O)C2C(C(=O)NC)C3C=CC2(O3)C1C(=O)NCc1ccc(F)cc1 (configuration not stated)	·	–	·	·	·	–
COC(=O)c1cn(C(=O)OC)c2ccccc12	–	–	–	–	–	–
O=C(Nc1ccc(-c2noc(CCc3ccccc3)n2)cc1)c1ccco1	43.8	–	–	–	–	–
O=C(Nc1ccc(C(=O)O)cc1)/C(=C\c1ccc2c(c1)OCO2)NC(=O)c1ccc(Br)cc1	–	–	11	–	–	–
CCCCC(=O)NC(=S)Nc1cccc(Cl)c1N1CCCCC1	–	–	–	–	–	–
Cc1cc2ccccn2c1C(=O)Nc1cccc(Cl)c1	62	–	–	–	–	–
O=C1/C(=C\c2cccs2)SC(=S)N1C1CCS(=O)(=O)C1 (configuration not stated)	39	–	–	–	–	–
COc1ccc(CN(Cc2cccn2C)S(=O)(=O)c2ccccc2)cc1	–	69	·	–	–	–
CC(=O)CCC(=O)O	·	·	·	–	·	·
O=S1(=O)CC(N2CCOCC2)C(N2CCOCC2)C1 (configuration not stated)	·	–	·	·	·	–
COc1cccc(OCC(=O)N(Cc2nc(-c3ccc(Cl)cc3)no2)C(C)C)c1	–	–	10.4	–	–	–
CCOC(=O)c1cc(-c2ccco2)nc2c1c(C)nn2-c1ccccc1	40	–	–	–	–	–
O=C(CSc1ncccn1)NCCC1=CCCCC1	–	–	·	–	–	–
CCOC(=O)C1=NN(c2ccccc2)C2(S1)SC(C(C)=O)=C(C)N2c1ccccc1 (configuration not stated)	–	63	–	–	–	–
CCOC(=O)C1CCN(C(c2cc3cc(OCC)ccc3[nH]c2=O)c2nnnn2C2CCCC2)CC1 (configuration not stated)	·	–	·	·	·	–
CNC(=S)N(Cc1cccnc1)Cc1cc2cc(C)cc(C)c2[nH]c1=O	·	–	·	·	·	–
Cc1cc(C)cc(N(CC(=O)NCC2CCCO2)S(C)(=O)=O)c1 (configuration not stated)	·	–	·	·	·	–
O=C(O)c1ccncc1.O=C(O)c1ccncc1.[NH2-].[NH2-].[Pt]	·	–	·	·	·	51
SMILES	SKN-1 inh	EP2 mod	RAM inhibit	Rev-erbA mod	PG9 binder	EP2 antag
Cc1cc(Br)ccc1OCC(=O)N(Cc1nc(-c2ccccc2)no1)C(C)C	–	–	11.0	–	–	–
CC1CC(C)CN(C(=O)Cn2c(=O)n(CCCCC(=O)NCc3ccco3)c(=O)c3ccccc32)C1 (configuration not stated)	–	–	11	–	–	–
CN(C)c1ccc(-c2nn3c(-c4ccc(Cl)cc4)nnc3s2)cc1	–	–	–	–	–	–
Cc1cc(C(=O)CSc2nnc(C3COc4ccccc4O3)n2C)c(C)n1-c1ccc(F)cc1 (configuration not stated)	48	–	–	–	–	–
O=C(CN1CCC(O)(c2ccccc2)CC1)Nc1ccc2c(c1)OCO2	·	–	·	·	·	–
COc1ccc(OC)c(NC(=O)c2ccc(CN3CCOCC3)cc2)c1	–	–	–	–	–	–
COc1ccc(CN(C(=O)CSc2nnc(-c3c[nH]c4ccccc34)o2)c2ccc(F)cc2)cc1OC	–	–	9.9	–	–	–
COc1ccc(S(=O)(=O)N(CC(=O)NCc2ccncc2)Cc2ccccc2)cc1	–	–	·	–	–	–
COc1ccc(NC(=O)COC(=O)c2cccnc2)cc1	·	–	·	·	·	–
COc1ccc(-c2nc(C#N)c(NCc3ccco3)o2)cc1	–	–	–	–	–	–
CCCCOc1ccccc1NC(=O)c1ccco1	–	–	–	–	–	–
CCOC(=O)c1c(C)oc2c1c(C=NCCC(=O)O)c(O)c1ccccc12	37.0	–	–	–	–	–
COC(=O)c1ccc(CSc2nc3c(cnn3-c3ccc(C)c(C)c3)c(=O)[nH]2)o1	–	65	–	–	–	–
COc1ccc(-c2nc(C(N)=O)c3[nH]c(=O)n(-c4cccc(Cl)c4)c3n2)cc1OC	–	–	–	–	–	·
CC(C)C[C@H](NC(=O)c1nc[nH]c1C(=O)NCCCCCNC(=O)OC(C)(C)C)C(=O)OCc1ccccc1	–	–	10	–	–	–
O=C(CSc1cccc2cccnc12)OCC(=O)c1ccccc1	–	–	–	–	–	–
COC(=O)c1cc(=O)n(CCc2ccccc2F)c(=Nc2ccc(F)c(Cl)c2)s1	–	–	10	–	–	–
Cc1ccc(-c2noc(CSc3nnc(Cc4ccccc4)n3-c3ccc(Cl)cc3)n2)cc1	–	–	8.5	–	–	–
COc1ccc2oc(C(F)(F)C(F)F)cc(=O)c2c1	36	–	–	–	–	–
CN(CC(=O)Nc1nc2ccccc2s1)S(=O)(=O)c1ccc(Br)cc1	–	–	–	–	–	–
O=C(O)c1cccc(NC(CNS(=O)(=O)c2ccc(Cl)cc2)c2ccccc2)c1 (configuration not stated)	–	–	–	–	–	–
Cn1c(SCC(=O)Nc2cccc(Cl)c2)nc2ccccc2c1=O	·	–	·	·	·	–
NS(=O)(=O)c1ccc(NC(=O)N2c3ccccc3Sc3ccccc32)cc1	·	–	9.4	–	–	·
COc1cc(CN(Cc2ccccn2)C2CC(C)(C)NC(C)(C)C2)cc2c1OCO2	·	–	·	·	·	–
CCN1C(=O)/C(=C2/C(=O)N3c4c(cc(OC(C)=O)cc42)C(C)=CC3(C)C)SC1=S	–	–	8.7	–	–	–
SMILES	SKN-1 inh	EP2 mod	RAM inhibit	Rev-erbA mod	PG9 binder	EP2 antag
Cc1sc2nc(C3CCCCC3)nc(SCC(=O)N3CC(=O)Nc4ccccc43)c2c1C	–	–	8.5	–	–	–
CC1CCN(c2oc(-c3cccc4ccccc34)nc2C#N)CC1	–	–	–	–	–	–
CCC(c1c[nH]c2ccccc12)c1cn(C)c2ccccc12 (configuration not stated)	·	·	·	–	·	·
COc1cc(C2Nc3c(Cl)cc(Cl)cc3C3C=CCC32)cc(OC)c1OC (configuration not stated)	·	62	·	·	·	–
CCN1CCCC1CN(Cc1ccccn1)Cc1ccnn1C1CCCCO1 (configuration not stated)	·	–	·	·	·	–
CCc1cc2cc3c(cc2nc1SCC(=O)NCc1ccc(OC)cc1)OCCO3	·	–	·	·	·	–
Cc1noc(NS(=O)(=O)c2ccc(NC(=O)COc3ccccc3Cl)cc2)c1C	·	–	·	·	·	–
CC1Oc2ccc(S(=O)(=O)NCCOCC3CCCO3)cc2NC1=O (configuration not stated)	·	–	·	·	·	–
CC(C)Sc1nc(N2CCCC2)c2c(c1C#N)CC(C)(C)OC2	–	63	–	–	–	–
Cc1cc(-c2cncnc2C2CCCN(C(=O)NCc3ccccc3)C2)on1 (configuration not stated)	·	–	·	·	·	·
